Data: PubChem BioAssay (NCI)
This is part of a sample that, as a whole, favours compounds with a hit. Of some 83,000 tested, about 20% had one in any assay.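 Percent growth is the endpoint: 0 to 100 indicates growth inhibition (40 means 60% inhibition), 0 means no net growth, and negative values indicate cell death.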 Values without a mark were called inactive. The source made the active and inactive calls. How the source made its calls: active means growth percent below 10; inactive means the rest.

The compounds below were run on MDA-MB-468 breast (assay: NCI-60 one-dose screen, 48 h (100 = growth as untreated, 0 = no growth, -100 = all killed)). Conditions: 10 µM unless noted.
O=C1/C(=C/c2ccc(Br)cc2)COc2ccc(O)cc21 gave a growth of 89%. In the case of COc1cc(/C=C/c2cc(/C=C/c3ccc(O)c(OC)c3)n(-c3c(Cl)cccc3Cl)c(=O)n2)ccc1O, the growth is reported as 29.6%. In the case of COc1ccc(-c2nc(N/N=C/c3c[nH]c4ccccc34)nc(N3CCOCC3)c2C#N)cc1, the growth is reported as 97.8%. O=C1CCC(=O)N1Cc1ccccc1 showed a growth of 88.2%. CC(=O)N1c2ccccc2NC2=C(C(=O)NC2(C)C)C1c1ccco1 (stereo not given) was tested, and the growth was 65.9%. COc1c(C2CC(=O)Nc3c2c(C)nn3-c2nc3ccccc3[nH]2)cc2c(c1OC)OCO2 (stereo not given) gave a growth of 29.6%. Compound CC(C(=O)O)(C1CCCCC1)C1(O)CCCCC1 (stereo not given) has a growth of 106%. Compound O=C(Cn1cc(CN2C(=O)c3ccc([N+](=O)[O-])cc3C2=O)nn1)Nc1ccc(F)cc1Cl has a growth of 97.9%. In the case of C[C@@H](Oc1cc(-c2cnn(C3CC4(CCNCC4)C3)c2)cnc1N)c1c(F)ccc(Cl)c1Cl, the growth is reported as -53.3% (active). CCC[S@](=O)c1ccc2nc(NC(=O)OC)[nH]c2c1 showed a growth of 94.1%. CC1(C)C2CCC1(C)C1(C2)OCCS1 (stereo not given) gave a growth of 89.8%. For COc1cc(C(=O)/C=C/c2c(Cl)nc3sccn23)cc(OC)c1OC, the growth was 60.1%. In the case of CC(C)(C)C(=O)OCOP(=O)(OCOC(=O)C(C)(C)C)C1CCCN(OC(=O)c2ccccc2)C1=O (stereo not given), the growth is reported as 29.6%. Compound O=C1[C@@H]2Cc3c([nH]c4ccccc34)[C@H](c3ccc(Br)cc3)N2C(=O)CN1C1CCN(Cc2c(Cl)cccc2Cl)CC1 has a growth of 95.9%. Work on COc1cc(/C(C)=C(\c2ccc(Cl)cc2)c2ccc(OCCN3CCCC3)cc2)ccc1F yielded a growth of 57.3%. O=c1nc(Nc2ccc([N+](=O)[O-])cc2O)sc2ccccc12 showed a growth of 34.3%. CCOC(=O)Nc1cc2c(c(N)n1)N=C(c1ccccc1)CO2 was tested, and the growth was 2.06% (active). O=C(/C(Cl)=N/O)c1ccc(-c2ccccc2)cc1 gave a growth of 104%. Compound Cc1nc2c(c(=O)[nH]1)OCN(Cc1ccccc1)C2 has a growth of 108%. Compound Cn1cc(-c2noc(-c3cn(C)c4ncc(F)cc34)n2)c2cc(Br)ccc21 has a growth of 61.3%. With COc1ccc(C(=O)/C=C/c2ccccn2)c(O)c1 the growth was 57.1%. For COc1cc2nc(-c3ccc(C#N)cc3)[nH]c(=O)c2cc1OC, the growth was 113%. Compound Cc1ccc(NCN2C(=O)c3ccccc3C2=O)c(C)n1 has a growth of 98.5%. Work on O=S(=O)(O)c1cnccn1 yielded a growth of 105%. Cc1ccc(C2=NNC(c3sc(Cl)nc3Cl)C2)cc1 (stereo not given) was tested, and the growth was 93.5%. CCO/C=N/C1=C(C#N)C(c2ccc(F)cc2)c2sc3c(CC)cccc3c2O1 (stereo not given) was tested, and the growth was 7.27% (active). For CCCC(=O)Oc1ccc(/C(=C(\C)c2ccc(Cl)cc2)c2ccc(OCCN(CC)CC)cc2)cc1, the growth was -64.1% (active). Compound O=C(Nc1ccc(Nc2ncccn2)cc1)NC1C=c2ccccc2=CC1 (stereo not given) has a growth of 110%. With C=C(C)[C@@H]1CC[C@]2(C(=O)Nc3ccccn3)CC[C@]3(C)[C@H](CC[C@@H]4[C@@]5(C)CCCNC(C)(C)[C@@H]5CC[C@]43C)[C@@H]12 the growth was -13.8% (active). Work on COc1cc(/C=C/C(=O)c2ccc(NC(=O)CSc3nnc(-c4cc(-c5ccccc5)nc5ccccc45)n3-c3ccccc3)cc2)cc(OC)c1OC yielded a growth of 81.5%. COc1cc(NCc2ccccc2O)c2ncccc2c1 was tested, and the growth was 90.4%. COc1cccc(CCC2CCCN(c3cc(C)nc(N)n3)C2)c1 (stereo not given) gave a growth of 26.1%. With O=C(O)Cc1ccccn1 the growth was 101%. Work on N/C(=C\C(=O)n1nc(-c2ccccc2)cc1N)c1ccccc1 yielded a growth of 19.2%. Compound CCOc1c(C#N)c(Nc2ccc(S(N)(=O)=O)cc2)c(C#N)c2nnc(C)n12 has a growth of 105%. With CCN(CC)CCCCNc1c2ccc(Cl)cc2nc2ccc(OC)cc12 the growth was -42.7% (active). Compound CN(C)c1ccc(NC(=O)c2ccc(/C=C/C(=O)c3ncc[nH]3)cc2)cc1 has a growth of 45.6%. COc1cc(-c2c(-c3ccccc3)c[nH]c2C(=O)NCCCO)c(OC)c2c1OCO2 gave a growth of 102%. Work on CC(C)n1nc(C#Cc2cccc3cc(-c4cccc(C(F)(F)F)c4)ncc23)c2c(N)ncnc21 yielded a growth of 98.3%. With C=CCSC1=NC2C(N(CC)C(=O)N2CC)N1/N=C/C=C/c1ccccc1OC (stereo not given) the growth was 29.6%.
